An excerpt weighted towards active compounds, which were near 6.2% of everything screened.
HT1080 IDH1KD tx – toxicity to HT-1080 IDH1 knockdown cells (counter line); Potency, µM (doses to about 46.1 µM), for the others: at the highest dose activity, negative = toxicity, hits mostly cytotoxic; actives 2% (n = 360,000); HT-1080 IDH1 knockdown viability, ATP luminescence, 48 h; AID 686971;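 note: 0% = DMSO wells and -100% = cell-free medium wells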
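Viability of IDH1-knockdown HT-1080 fibrosarcoma cells was assessed by CellTiter-Glo after 48 h at 37 °C with titrated compound; concentration-effect curves were classified by fit quality and response size.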
KB-3-1 cytotox – kills parental KB-3-1 adenocarcinoma cells. KB-3-1 viability, CellTiter-Glo ATP luminescence, 72 h. Potency, µM (doses to about 46.1 µM), most hits filed as cytotoxic. actives 1.4% (n = 400,000); note: % is set by controls: 0 for no effect and ±100 for the full control effect; nearly all actives have a fitted effect of over 60% in size
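Screening of KB-3-1 cells (DMEM, 10% FBS, phenol-red free) ran from lowest to highest compound concentration; after 72 h at 37 °C viability was read luminescently and curves fitted.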
KB-V1 MDR tox – kills drug-selected multidrug resistant KB-V1 cells. KB-V1 MDR cells viability, CellTiter-Glo, 72 h. Potency, µM (doses to about 46.1 µM), actives largely listed as cytotoxic. actives 3.4% (n = 400,000). AID 1347076; note: % is set by controls: 0 for no effect and ±100 for the full control effect; nearly all actives have a fitted effect of over 60% in size
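qHTS viability screen in drug-selected KB-V1 MDR cells: 72 h compound treatment at 37 degrees C, ATP luminescence end point.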
ATXN2 expr inh – ATXN2 expression inhibition; Potency, µM (top dose mostly 57 µM), for the others: top-dose activity change, negative = inhibition, actives largely listed as inhibitors; actives 0.72% (n = 360,000); HEK-293 ATXN2-luciferase reporter, luminescence, 24 h; AID 1745845; note: % is set by controls: 0 for no effect and ±100 for the full control effect; nearly all actives have a fitted effect of over 55% in size
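ATXN2-luciferase reporter cells (luciferase flanked by upstream and downstream ATXN2 gene portions) were treated 24 h at 37 °C with compounds at up to 57 uM. SteadyGlo luminescence gave expression; GF-AFC fluorescence gave viability.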
HT1080-NT tox – kills 2HG-producing HT-1080-NT fibrosarcoma cells; HT-1080-NT fibrosarcoma viability, CellTiter-Glo ATP luminescence, 48 h; Potency, µM (top dose mostly 46.1 µM), without a hit: at the top dose activity, negative = less viability, usual class: cytotoxic; actives 1.6% (n = 360,000); AID 686970;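 note: NT is the 2HG producing partner of a matched IDH1 knockdown line; 0% = DMSO-treated cells and -100% = media-only wells without cells; nearly all actives have a fitted effect of over 55% in size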
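HT-1080-NT; 750 cells/well; 5% FBS RPMI; 48 h compound, 37 degrees C; CellTiter-Glo luminescence; curve fitting and curve-class assignment.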
ATXN viability – cell viability loss in ATXN counter-screen; S2 cells (HEK-293 line with an ATXN2-luciferase reporter) viability, CellTiter-Fluor protease fluorescence, 24 h; Potency, µM (titrated, usually from 56.7 µM), usual class: cytotoxic; actives 0.49% (n = 400,000); note: nearly all actives have a fitted effect of over 40% in size
The depositor's hits bear a star; [ ] = another dose, or the depositor's remark. Calls come from the whole dose curve; as a rule, active = well fitted curve in the direction sought with a large enough effect; inconclusive = small, poorly fitted or top-dose-only effect, or another doubt; inactive = no such curve, though single readings can be large; an effect the other way counts as inactive or inconclusive. Potency is the fitted concentration of half-maximal effect.

For CCOc1ccc(-n2ccnc2SCC(=O)Nc2cc(C)on2)cc1 the results were HT1080 IDH1KD tx -9%, KB-3-1 cytotox inactive, KB-V1 MDR tox 15µM*, ATXN2 expr inh -14%, HT1080-NT tox 1% and ATXN viability inactive.
Screening CCCCCCCCN1C(=O)[C@H](CC(=O)NCCc2ccccc2OC)C[C@@]2(C(=O)OCC)CCCC=C12 returned HT1080 IDH1KD tx inconclusive, KB-3-1 cytotox inactive, KB-V1 MDR tox 21µM*, ATXN2 expr inh inconclusive, HT1080-NT tox inconclusive and ATXN viability 22µM*.
Screening COc1ccc(CNC(=O)C2CCN(Cc3nc(-c4ccc(OC)c(OC)c4)oc3C)CC2)cc1 returned KB-3-1 cytotox inactive, KB-V1 MDR tox inactive, ATXN2 expr inh 12% and ATXN viability inactive.
COCC(=O)N1C[C@H]2CON(C)[C@H]2C[C@H]1c1ccc(N2CCCCC2)cc1 was read as HT1080 IDH1KD tx 29%, KB-3-1 cytotox inactive, KB-V1 MDR tox inactive, ATXN2 expr inh 1%, HT1080-NT tox 16% and ATXN viability inactive.
Screening CCOC(=O)c1cnc2c(cnn2C)c1NCCC(O)C(F)(F)F (centres undefined) returned HT1080 IDH1KD tx -14%, KB-3-1 cytotox inactive, KB-V1 MDR tox 6.5µM*, ATXN2 expr inh -2%, HT1080-NT tox 4% and ATXN viability inactive.
Screening O=C(c1cccnc1)C1CCCN(Cc2ccc3c(c2)CN(C(=O)c2cccs2)CCO3)C1 (centres undefined) returned ATXN viability inactive.
Screening O=S(=O)(NOCc1ccc(Cl)cc1)c1ccc(Cl)cc1 returned HT1080 IDH1KD tx -3%, KB-3-1 cytotox inactive, KB-V1 MDR tox inactive, ATXN2 expr inh -11%, HT1080-NT tox -6% and ATXN viability inactive.
For CCOc1ccc(Nc2nc(NCCN3CCOCC3)nc(OC)n2)cc1 the results were HT1080 IDH1KD tx -1%, KB-3-1 cytotox inactive, KB-V1 MDR tox 18µM*, ATXN2 expr inh -7%, HT1080-NT tox -1% and ATXN viability inactive.
For Cc1cccc(NC(=O)CN2C(=O)c3cccnc3Oc3ccc(Cl)cc32)c1C the results were KB-3-1 cytotox inactive and KB-V1 MDR tox inactive.
Clc1nc(Cl)c2ncn(-c3ccccc3)c2n1 was read as HT1080 IDH1KD tx -25%, KB-3-1 cytotox 18µM*, KB-V1 MDR tox inconclusive, ATXN2 expr inh inconclusive, HT1080-NT tox -1% and ATXN viability inconclusive.
For O=C(Nc1ccc(C(F)(F)F)cc1)c1cc(S(=O)(=O)NC2CCCCCC2)ccc1F the results were KB-3-1 cytotox inconclusive, KB-V1 MDR tox 18µM* and ATXN2 expr inh 32µM*.
For Cc1cnc(N2CCC(C(N)=O)CC2)nc1-c1cccc(N(C)C)c1 the results were KB-3-1 cytotox inactive and KB-V1 MDR tox inactive.
`COC(=O)c1ccc2nc(-c3ccc4c(c3)OCO4)cn2c1` gave HT1080 IDH1KD tx 23%, KB-3-1 cytotox inactive, KB-V1 MDR tox inactive, ATXN2 expr inh inconclusive, HT1080-NT tox 12% and ATXN viability inactive.
Screening COc1ccc(S(=O)(=O)N2CCN(Cc3nc4ccc(C)cc4o3)CC2)cc1OC returned KB-3-1 cytotox inactive, KB-V1 MDR tox inactive, ATXN2 expr inh -13% and ATXN viability inactive.
`O=C(O)c1ccc(Cl)cc1Nc1nc2cc(Cl)ccc2o1` gave HT1080 IDH1KD tx -3%, KB-3-1 cytotox 16µM*, KB-V1 MDR tox 16µM*, ATXN2 expr inh 7%, HT1080-NT tox -11% and ATXN viability inactive.
Screening O=C(COC(=O)/C=C/c1cccs1)Nc1nc(-c2ccccc2)cs1 returned HT1080 IDH1KD tx -13%, KB-3-1 cytotox inactive, KB-V1 MDR tox inactive, ATXN2 expr inh 4%, HT1080-NT tox -21% and ATXN viability inactive.
`Cc1ccc(N[S+](=O)([O-])c2cc3c(cc2CCc2ccccc2)NC(=O)CO3)cc1C` gave KB-3-1 cytotox inactive and KB-V1 MDR tox inactive.
Screening O=C(CN1CCN(c2ccccn2)CC1)Nc1ccccc1Br returned HT1080 IDH1KD tx 0%, KB-3-1 cytotox inactive, KB-V1 MDR tox inactive, HT1080-NT tox 3% and ATXN viability inconclusive.
Screening CC(=O)NC(c1ccccc1)c1cc(Cl)c2cccnc2c1O (centres undefined) returned HT1080 IDH1KD tx inconclusive, KB-3-1 cytotox inconclusive, KB-V1 MDR tox inconclusive, ATXN2 expr inh 7.9µM*, HT1080-NT tox inconclusive and ATXN viability inactive.
For C/C(=N\Nc1nc(N2CCCCC2)nc(N2CCOCC2)n1)c1ccccc1O the results were HT1080 IDH1KD tx 18µM*, KB-3-1 cytotox inconclusive, KB-V1 MDR tox 16µM*, ATXN2 expr inh inconclusive, HT1080-NT tox inconclusive and ATXN viability inactive.
For Clc1ccc(-c2nc3ccc(Cl)cn3c2Cc2cccc(Cl)c2)cc1 the results were HT1080 IDH1KD tx inconclusive, KB-3-1 cytotox inactive, KB-V1 MDR tox inactive, ATXN2 expr inh 13%, HT1080-NT tox inconclusive and ATXN viability inactive.
`Cc1ccc(S(=O)(=O)N2CCCCC2CCNC(=O)C(=O)NCc2ccco2)cc1` (centres undefined) gave HT1080 IDH1KD tx 13µM*, KB-3-1 cytotox inconclusive, KB-V1 MDR tox inconclusive, ATXN2 expr inh -18%, HT1080-NT tox inconclusive and ATXN viability inactive.
For CC1(C)Cc2ccccc2C2=NNC(=O)C2=N1 the results were HT1080 IDH1KD tx 7.3µM*, KB-3-1 cytotox inconclusive, KB-V1 MDR tox inconclusive, ATXN2 expr inh inconclusive, HT1080-NT tox 23µM* and ATXN viability inconclusive.
Clc1cccc(Cc2c(-c3ccco3)nc3ccc(Cl)cn23)c1 was read as HT1080 IDH1KD tx 18µM*, KB-3-1 cytotox inactive, KB-V1 MDR tox inactive, ATXN2 expr inh inconclusive and HT1080-NT tox 23µM*.
Cc1cccc(-n2ccnc2SCC(=O)Nc2cc(C)on2)c1 was read as HT1080 IDH1KD tx 15%, KB-3-1 cytotox inactive, KB-V1 MDR tox inactive, ATXN2 expr inh -8%, HT1080-NT tox 18% and ATXN viability inactive.
For O=C1C2C3C=CC(C3)C2C(=O)N1c1ccc2c(c1)CCC2 (centres undefined) the results were HT1080 IDH1KD tx 1%, KB-3-1 cytotox inactive, KB-V1 MDR tox 18µM*, ATXN2 expr inh 6%, HT1080-NT tox 1% and ATXN viability inactive.
`Brc1ccc[n+](CCc2ccccc2)c1` gave KB-3-1 cytotox inactive and KB-V1 MDR tox inactive.
COc1cccc(-c2nc(CS(=O)(=O)CC(=O)Nc3ccccc3Cl)c(C)o2)c1 was read as HT1080 IDH1KD tx -25%, KB-3-1 cytotox 15µM*, KB-V1 MDR tox 6.5µM*, ATXN2 expr inh inconclusive, HT1080-NT tox -30% and ATXN viability inactive.

Screens deposited in PubChem by National Center for Advancing Translational Sciences (NCATS).
